The target of assay [1] is Cytochrome P450 3A4 (Homo sapiens) (UniProt P08684). The experiment in a line: qHTS Assay for Inhibitors and Substrates of Cytochrome P450 3A4 (AID 884). For activity change, negative = inhibition: series mostly up to about 57 µM; % is set by controls: 0 for no effect and ±100 for the full control effect. Note: nearly all actives have a fitted effect of over 50% in size. Note: potency is the fitted concentration of half-maximal effect. In short, it runs like this: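 20 nM human CYP3A4 with 25 uM Luciferin-PPXE (at KM) in 200 mM KPO4, preincubated 10 min with compound; NADPH regeneration started a 60 min RT reaction. Luciferin detected by luminescence, normalized to 57 uM ketoconazole as full inhibition.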
(Quantitative high-throughput screening tests each substance at several concentrations.)

For assay [2] the target is unchanged. The assay can be described thus: qHTS Assay for Activators of Cytochrome P450 3A4 (AID 885). Note: nearly all actives have a fitted effect of over 65% in size. In short, it runs like this: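 Signal was normalized against complete inhibition by 57 uM ketoconazole. The reaction used 20nM CYP3A4 with 25uM Luciferin-PPXE, 10-min compound preincubation and a 60-min NADPH-supported step at RT.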
Assay [3] concerns the target Cytochrome P450 2D6 (Homo sapiens) (UniProt P10635). The experiment in a line: qHTS Assay for Inhibitors and Substrates of Cytochrome P450 2D6 (AID 891).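 For activity change, negative = inhibition: luciferin methyl ether substrate demethylated by CYP2D6 with NADPH regeneration; % is set by controls: 0 for no effect and ±100 for the full control effect.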 Note: nearly all actives have a fitted effect of over 60% in size. Note: potency is the fitted concentration of half-maximal effect. In short, it runs like this:
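Human CYP2D6 (5 nM) with 30 uM Luciferin-ME EGE (at Km) in 100 mM KPO4, compound preincubated 10 min, then NADPH regeneration system for 60 min at room temperature. Luciferin read by luminescence; normalized to 1.43 uM quinidine.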

Assay [4] has as its target Cytochrome P450 2C19 (Homo sapiens) (UniProt P33261). The experiment in a line: qHTS Assay for Inhibitors and Substrates of Cytochrome P450 2C19 (AID 899). Note: nearly all actives have a fitted effect of over 60% in size. Note: potency is the fitted concentration of half-maximal effect. In short, it runs like this: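 Luminescence readout of luciferin formed from 10uM Luciferin-H EGE (KM level) by 5 nM CYP2C19 in 50mM KPO4. 60 min NADPH-driven reaction at 37C after 10 min compound preincubation; data scaled to 57uM ketoconazole inhibition.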

“And” between values parts separate entries of the source, which are not always exact repeats. Equal entries are not always repeated. Inconclusive results are not listed. More than one record can exist for a structure, and the calls need not agree. The source made the active and inactive calls. Calls come from the whole dose curve; as a rule, active = well fitted curve in the direction sought with a large enough effect; inconclusive = small, poorly fitted or top-dose-only effect, or another doubt; inactive = no such curve, though single readings can be large; an effect the other way counts as inactive or inconclusive.

Sequence of Cytochrome P450 2D6 (Homo sapiens) (P10635 whole entry, looked up): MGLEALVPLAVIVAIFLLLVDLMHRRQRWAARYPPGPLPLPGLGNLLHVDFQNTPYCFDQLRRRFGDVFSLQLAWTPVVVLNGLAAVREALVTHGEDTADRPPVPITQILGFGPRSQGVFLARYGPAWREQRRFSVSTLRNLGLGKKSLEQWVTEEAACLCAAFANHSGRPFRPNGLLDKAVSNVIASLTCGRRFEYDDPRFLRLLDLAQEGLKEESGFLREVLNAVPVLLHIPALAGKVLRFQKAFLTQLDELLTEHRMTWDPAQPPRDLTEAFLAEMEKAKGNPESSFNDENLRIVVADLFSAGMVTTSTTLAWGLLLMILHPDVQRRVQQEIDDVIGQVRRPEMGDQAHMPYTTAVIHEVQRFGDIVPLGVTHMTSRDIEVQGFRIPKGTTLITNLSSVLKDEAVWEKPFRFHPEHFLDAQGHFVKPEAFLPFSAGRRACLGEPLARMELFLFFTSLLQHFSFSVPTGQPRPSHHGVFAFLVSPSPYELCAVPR
Sequence of Cytochrome P450 2C19 (Homo sapiens) (P33261 whole entry, looked up): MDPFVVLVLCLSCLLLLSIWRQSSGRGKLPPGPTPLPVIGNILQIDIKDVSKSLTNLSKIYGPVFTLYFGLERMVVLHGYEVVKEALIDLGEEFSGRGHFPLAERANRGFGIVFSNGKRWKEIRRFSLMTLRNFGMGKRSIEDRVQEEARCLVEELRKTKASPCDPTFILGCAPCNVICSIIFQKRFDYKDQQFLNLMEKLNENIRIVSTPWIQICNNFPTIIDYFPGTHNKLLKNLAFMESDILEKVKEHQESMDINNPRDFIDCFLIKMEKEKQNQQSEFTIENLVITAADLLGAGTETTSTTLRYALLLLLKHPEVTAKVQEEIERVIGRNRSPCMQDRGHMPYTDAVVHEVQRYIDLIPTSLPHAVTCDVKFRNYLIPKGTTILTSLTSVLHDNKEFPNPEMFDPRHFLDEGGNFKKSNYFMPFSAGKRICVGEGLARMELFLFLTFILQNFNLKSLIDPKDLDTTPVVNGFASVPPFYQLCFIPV
Sequence of Cytochrome P450 3A4 (Homo sapiens) (P08684 whole entry, looked up): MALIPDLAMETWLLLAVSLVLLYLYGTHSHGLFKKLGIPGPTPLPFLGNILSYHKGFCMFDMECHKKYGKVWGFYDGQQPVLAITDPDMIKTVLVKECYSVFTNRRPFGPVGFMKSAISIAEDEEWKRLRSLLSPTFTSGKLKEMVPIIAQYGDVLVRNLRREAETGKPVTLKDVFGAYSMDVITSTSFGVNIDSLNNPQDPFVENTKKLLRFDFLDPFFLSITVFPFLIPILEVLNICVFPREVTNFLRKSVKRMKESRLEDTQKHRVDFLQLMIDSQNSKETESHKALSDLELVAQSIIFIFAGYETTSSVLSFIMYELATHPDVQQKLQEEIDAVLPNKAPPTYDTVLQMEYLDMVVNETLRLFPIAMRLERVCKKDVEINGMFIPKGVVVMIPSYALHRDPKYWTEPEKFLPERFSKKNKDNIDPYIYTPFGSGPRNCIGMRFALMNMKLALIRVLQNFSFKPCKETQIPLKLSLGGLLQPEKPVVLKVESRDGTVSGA

For `COc1ccc(O[C@H]2C=C[C@@H](c3ccccc3)O[C@H]2COC(=O)CC/C(C)=N\O[C@@H](C)CN2CCCc3nc(C)c(C)cc32)cc1`, the Potency in assay [1], in assay [3] and in assay [4] was 3.16 µM (active) in each case. In assay [2], the activity change, positive = activation was -97% [at 11.4 µM] (inactive).
As to `CO[C@H]1COC(=O)C/C=C\[C@H](C)[C@@H](NS(=O)(=O)c2ccc(C)cc2)COC(=O)C/C=C\[C@@H]1C`, in assay [1], the Potency was 3.16 µM (active). For the same compound, the activity change, positive = activation in assay [2] is -67.8% [at 11.4 µM] (inactive) and -95.2% [at 11.4 µM] (inactive). For the same compound, the Potency result in assay [3] is “inactive”.
Regarding `CO[C@H]1COC(=O)[C@@H](Cc2ccccc2)NC(=O)[C@@H](C)COC(=O)CCC[C@@H]1C`, the Potency in assay [1] was 3.16 µM (active). In addition, the activity change, positive = activation in assay [2] is -63.9% [at 11.4 µM] (inactive). In assay [3], the Potency result is “inactive”.
For the compound `C=C(C)C(O)/C=C/c1ccc(OC)cc1` (configuration not stated), in assay [1], the Potency was 5.01 µM (active). Further, the activity change, positive = activation in assay [2] was -85.8% [at 11.4 µM] (inactive). Moreover, the Potency result in assay [3] was “inactive”.
For `CC1(C)OC(C(O)(c2ccccc2)c2ccccc2)C(C(O)(c2ccccc2)c2ccccc2)O1` (configuration not stated), in assay [1], the Potency was 2.51 µM (active). Moreover, the activity change, positive = activation in assay [2] is -63.1% [at 11.4 µM] (inactive). The Potency result in assay [3] and in assay [4] was “inactive” each time.
For `C=CCOC(=O)C(C(C)=O)C(NC(=O)OC)c1ccc(Cl)cc1` (configuration not stated), the Potency is 1.26 µM (active) in assay [1] and 0.251 µM (active) in assay [4]. Besides, the activity change, positive = activation in assay [2] was -107% [at 11.4 µM] (inactive). In addition, in assay [3], the Potency result was “inactive”.
Taken in the same sequence, the figures for `COC(=O)NC(CC(C)=O)c1ccc2c(c1)OCO2` (configuration not stated) were 3.98 µM (active), “inactive”, -67.3% [at 11.4 µM] (inactive) and “inactive”.
The like results for `CCCCC#CC1C=CC(Oc2ccc(C(=O)OC)cc2)C(COC(=O)OCC)O1` (configuration not stated) were, in that order, 3.98 µM (active), “inactive”, -80.8% [at 11.4 µM] (inactive) and “inactive”.
Taken in the same sequence, the figures for `CCOC(c1cc(OC)cc([N+](=O)[O-])c1OC)C(C)C(OC)[C@@H](C)/C=C/CC(=O)OC` (some centres not stated) were 3.98 µM (active), 1 µM (active), -78.6% [at 11.4 µM] (inactive) and “inactive”.
For `COc1ccc(/C=C/C2=CC3(C)CC2(C)C(c2ccc(OC)cc2)CC3=O)cc1` (configuration not stated), in assay [1], the Potency was 5.01 µM (active). Also, the activity change, positive = activation in assay [2] is -60.7% [at 11.4 µM] (inactive). Also, the Potency result in assay [3] and in assay [4] was “inactive” in each case.
`CC(=O)OCC1OC(C#Cc2ccc(C)cc2C)C=CC1OC(C)=O` (configuration not stated): the figures for the Potency in assay [1] and in assay [3] were 3.16 µM (active) and 3.98 µM (active), respectively. Also, in assay [2], the activity change, positive = activation was -83.4% [at 11.4 µM] (inactive).
On to `C=CCOC(=O)/C=C/NC(=O)/C=C/C=C/CCCCCCCC(C)O` (configuration not stated), for which, in assay [1], the Potency was 3.16 µM (active) and 3.98 µM (active). Besides, in assay [2], the activity change, positive = activation is -72.9% [at 11.4 µM] (inactive) and -68.1% [at 11.4 µM] (inactive). The Potency entry in assay [3] and in assay [4] was “inactive” throughout.
As to `CCOC(=O)OCC1OC(C#Cc2ccccc2)C=CC1OC(=O)OCC` (configuration not stated), the Potency in assay [1] was 3.98 µM (active); in assay [4] it was 2.51 µM (active). The activity change, positive = activation in assay [2] is -79.4% [at 11.4 µM] (inactive). In addition, the Potency result in assay [3] is “inactive”.
As to `COc1ccc(OC2C=CC(C#Cc3ccc(Br)cc3)OC2CO)c(C(C)(C)C)c1` (configuration not stated), the Potency in assay [1] was 3.98 µM (active). Also, in assay [2], the activity change, positive = activation was -84.8% [at 11.4 µM] (inactive). In addition, in assay [3], the Potency result is “inactive”.
The like results for `CC(=O)OC[C@H]1O[C@@H](O/N=C(\C)CCC(=O)OC[C@@H]2O[C@H](C#Cc3ccccc3)C=C[C@@H]2Oc2ccc(C)cc2)[C@H](OC(C)=O)[C@@H](OC(C)=O)[C@H]1OC(C)=O` were, in that order, 3.16 µM (active), -90.4% [at 11.4 µM] (inactive) and 3.98 µM (active).
Take `CC1CCC2C(=O)OC(COc3ccc(C(C)(C)C)cc3)CN2C1c1ccc(Br)cc1` (configuration not stated): in assay [1], the activity change, negative = inhibition was -22.1% [at 11.4 µM] (inactive) and -29.8% [at 11.4 µM] (inactive) and -21% [at 11.4 µM] (inactive). In addition, in assay [2], the activity change, positive = activation was -42.1% [at 11.4 µM] (inactive) and -33.2% [at 11.4 µM] (inactive). For the same compound, the Potency entry in assay [3] is “inactive”. The Potency in assay [4] was 251 nM (active) and inactive.
For the compound `COC(=O)NC(c1ccco1)C(C(C)=O)C(=O)OC` (configuration not stated), in assay [1], the Potency is 3.16 µM (active). Further, the activity change, positive = activation in assay [2] was -66.9% [at 11.4 µM] (inactive).
The like results for `COC(=O)C/C=C\[C@@H](C)[C@@H](/C=N\O[C@@H](C)c1cn([C@H]2COC[C@H]2O)nn1)NS(=O)(=O)c1ccc(C)cc1` were, in that order, 3.98 µM (active) and -71.6% [at 11.4 µM] (inactive).

The values above are taken from PubChem BioAssay (NCATS).
